# The supplement of paper PMC10849652
# The full data set covers some 8,800 targets. This sample favours those with a hit. About 0.5% of all pairs of compound and target were hits. Unmarked numbers belong to inactive results.
# What was measured:
# Test in all cases: log2 fold change, soluble protein after heating vs DMSO (PISA); higher = thermal stabilisation; K562 lysate, 10 uM; active = over 0.2 and 3.5 SD of the protein, either way, in both replicates (recomputed)
# ibrutinib = compound: C=CC(=O)N1CCC[C@@H](n2nc(-c3ccc(Oc4ccccc4)cc3)c3c(N)ncnc32)C1 [ibrutinib]
# Summary of the method: (§1)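 To prepare the extract, K562 pellets were dounce-homogenised in PBS pH 7.4 with 1 mM MgCl2, giving crude material at 1 mg/mL protein. This was treated with 10 μM compound for 30 min, then heated in aliquots for 3 min over 48°C-58°C before pooling and addition of NP-40 to 0.5% at 4°C. Centrifugation at 21,000xg for 90 min left soluble protein in the supernatant, which TMTpro 16plex LC-MS/MS quantified with equalised channel sums. Results are log-two fold changes in thermal stability compared with solvent controls, from duplicates.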
# [1] = compound: CC(=O)c1cnc2ccc(-c3cc(Cl)c(O)c(Cl)c3)nc2c1N[C@H]1CC[C@H](CN(C)C)CC1
# Summary of the method: as §1
# ralimetinib = compound: CC(C)(C)Cn1c(N)nc2ccc(-c3[nH]c(C(C)(C)C)nc3-c3ccc(F)cc3)nc21 [ralimetinib]
# Summary of the method: as §1
# [2] = compound: CC(C)(O)CC(=O)NCCn1ccc2ncnc(Nc3ccc(Oc4cccc(C(F)(F)F)c4)c(Cl)c3)c21
# Summary of the method: as §1
# [3] = compound: CC(C)C1=C2N=C(C=C(N2N=C1)NCC3=CC=CC=C3)NCCCCCCN
# Summary of the method: as §1
# [4] = compound: CC1=C(C(CC(=O)N1)C2=CC=C(C=C2)C(F)(F)F)C(=O)NC3=C(C=C4C(=C3)C=NN4)F
# Summary of the method: as §1
# [5] = compound: CC1=C(C2=C(C=C1)C(=O)C3=CC=CC=C3N2CCCN)C
# Summary of the method: as §1
# [6] = compound: CC1=C(C=C(C=C1)NC(=O)C2=CC(=CC=C2)C(C)(C)C#N)NC3=CC4=C(C=C3)N=CN(C4=O)C
# Summary of the method: as §1
# [7] = compound: CC1=C(C=C(C=C1)NC(=O)C2=CC(=CC=C2)N(C)C)NC(=O)C3=CC=C(C=C3)O
# Summary of the method: as §1
# [8] = compound: CC1=CC=C(C=C1)SC2=C3C=C(SC3=CN=C2)C(=O)N
# Summary of the method: as §1
# Chain of UniProt O60927 (O60927 whole entry, looked up): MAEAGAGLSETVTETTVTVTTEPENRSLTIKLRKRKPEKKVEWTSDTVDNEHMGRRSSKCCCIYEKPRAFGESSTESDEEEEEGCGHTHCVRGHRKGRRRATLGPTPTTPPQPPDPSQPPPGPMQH
# Chain of UniProt Q16512 (Q16512 whole entry, looked up): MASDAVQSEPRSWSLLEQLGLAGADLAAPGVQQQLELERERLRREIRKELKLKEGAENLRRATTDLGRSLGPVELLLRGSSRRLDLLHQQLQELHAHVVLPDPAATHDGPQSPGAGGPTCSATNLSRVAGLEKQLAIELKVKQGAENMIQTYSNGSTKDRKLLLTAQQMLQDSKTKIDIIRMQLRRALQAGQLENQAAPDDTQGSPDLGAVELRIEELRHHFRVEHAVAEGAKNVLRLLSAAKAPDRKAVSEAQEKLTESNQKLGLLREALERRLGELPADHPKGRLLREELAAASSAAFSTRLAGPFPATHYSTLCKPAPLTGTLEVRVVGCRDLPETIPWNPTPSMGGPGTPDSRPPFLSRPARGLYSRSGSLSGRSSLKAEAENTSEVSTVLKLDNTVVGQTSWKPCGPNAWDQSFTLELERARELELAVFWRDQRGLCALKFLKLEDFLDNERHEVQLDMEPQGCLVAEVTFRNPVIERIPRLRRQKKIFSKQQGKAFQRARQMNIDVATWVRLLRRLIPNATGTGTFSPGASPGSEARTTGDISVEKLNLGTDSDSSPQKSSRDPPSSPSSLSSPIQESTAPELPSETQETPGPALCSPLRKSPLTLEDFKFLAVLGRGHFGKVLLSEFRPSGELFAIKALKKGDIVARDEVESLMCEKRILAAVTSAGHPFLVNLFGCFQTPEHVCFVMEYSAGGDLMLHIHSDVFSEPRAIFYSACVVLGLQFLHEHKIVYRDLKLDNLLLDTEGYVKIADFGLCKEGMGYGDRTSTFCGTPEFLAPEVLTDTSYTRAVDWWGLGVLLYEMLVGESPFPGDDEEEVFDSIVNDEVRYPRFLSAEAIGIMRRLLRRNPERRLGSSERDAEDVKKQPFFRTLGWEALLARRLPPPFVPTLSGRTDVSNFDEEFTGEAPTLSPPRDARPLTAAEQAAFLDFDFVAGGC
# Chain of UniProt Q9BRX2 (Q9BRX2 whole entry, looked up): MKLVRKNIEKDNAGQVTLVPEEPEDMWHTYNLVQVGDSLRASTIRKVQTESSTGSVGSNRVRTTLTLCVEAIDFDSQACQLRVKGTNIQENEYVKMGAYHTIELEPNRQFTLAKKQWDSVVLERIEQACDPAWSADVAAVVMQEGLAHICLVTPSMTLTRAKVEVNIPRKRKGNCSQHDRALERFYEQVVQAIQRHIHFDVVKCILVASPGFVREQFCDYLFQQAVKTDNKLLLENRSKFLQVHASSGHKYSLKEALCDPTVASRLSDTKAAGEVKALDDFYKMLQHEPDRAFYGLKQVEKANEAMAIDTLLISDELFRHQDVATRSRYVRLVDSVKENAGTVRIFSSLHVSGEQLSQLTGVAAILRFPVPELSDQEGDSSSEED
# Chain of UniProt O00408 (O00408 whole entry, looked up): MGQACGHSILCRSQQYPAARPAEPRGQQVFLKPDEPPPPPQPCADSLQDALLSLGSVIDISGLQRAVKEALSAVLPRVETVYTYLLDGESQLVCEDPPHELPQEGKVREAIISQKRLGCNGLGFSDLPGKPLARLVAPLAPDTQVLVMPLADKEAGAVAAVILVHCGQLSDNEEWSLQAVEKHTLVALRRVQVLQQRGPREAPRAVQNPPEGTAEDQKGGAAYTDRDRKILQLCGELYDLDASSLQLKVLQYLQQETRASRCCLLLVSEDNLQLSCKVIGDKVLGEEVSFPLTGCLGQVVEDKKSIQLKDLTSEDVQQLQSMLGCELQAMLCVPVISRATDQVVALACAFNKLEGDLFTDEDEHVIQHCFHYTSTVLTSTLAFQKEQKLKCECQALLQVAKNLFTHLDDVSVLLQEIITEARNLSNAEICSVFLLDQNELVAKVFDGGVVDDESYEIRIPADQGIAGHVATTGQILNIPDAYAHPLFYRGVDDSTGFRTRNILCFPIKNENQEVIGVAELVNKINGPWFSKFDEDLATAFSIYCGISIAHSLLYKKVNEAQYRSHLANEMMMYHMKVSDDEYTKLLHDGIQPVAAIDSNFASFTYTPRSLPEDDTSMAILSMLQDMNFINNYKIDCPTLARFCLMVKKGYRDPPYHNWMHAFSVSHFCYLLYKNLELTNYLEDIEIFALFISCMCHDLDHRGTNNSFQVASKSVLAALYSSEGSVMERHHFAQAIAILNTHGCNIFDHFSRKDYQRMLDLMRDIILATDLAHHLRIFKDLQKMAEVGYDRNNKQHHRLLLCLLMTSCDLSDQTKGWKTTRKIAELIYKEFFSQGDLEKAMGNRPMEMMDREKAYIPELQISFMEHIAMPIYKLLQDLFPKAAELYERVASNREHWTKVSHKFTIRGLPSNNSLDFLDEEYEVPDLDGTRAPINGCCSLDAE
# Chain of UniProt O43741 (O43741 whole entry, looked up): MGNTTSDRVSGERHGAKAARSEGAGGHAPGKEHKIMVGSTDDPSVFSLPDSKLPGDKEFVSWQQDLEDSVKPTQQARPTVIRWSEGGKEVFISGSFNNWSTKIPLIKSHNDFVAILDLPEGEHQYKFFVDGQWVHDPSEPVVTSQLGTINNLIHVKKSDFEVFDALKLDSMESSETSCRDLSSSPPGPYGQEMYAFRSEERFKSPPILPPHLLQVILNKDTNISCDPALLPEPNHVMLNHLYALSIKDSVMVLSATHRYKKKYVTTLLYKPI
# Chain of UniProt P46019 (P46019 whole entry, looked up): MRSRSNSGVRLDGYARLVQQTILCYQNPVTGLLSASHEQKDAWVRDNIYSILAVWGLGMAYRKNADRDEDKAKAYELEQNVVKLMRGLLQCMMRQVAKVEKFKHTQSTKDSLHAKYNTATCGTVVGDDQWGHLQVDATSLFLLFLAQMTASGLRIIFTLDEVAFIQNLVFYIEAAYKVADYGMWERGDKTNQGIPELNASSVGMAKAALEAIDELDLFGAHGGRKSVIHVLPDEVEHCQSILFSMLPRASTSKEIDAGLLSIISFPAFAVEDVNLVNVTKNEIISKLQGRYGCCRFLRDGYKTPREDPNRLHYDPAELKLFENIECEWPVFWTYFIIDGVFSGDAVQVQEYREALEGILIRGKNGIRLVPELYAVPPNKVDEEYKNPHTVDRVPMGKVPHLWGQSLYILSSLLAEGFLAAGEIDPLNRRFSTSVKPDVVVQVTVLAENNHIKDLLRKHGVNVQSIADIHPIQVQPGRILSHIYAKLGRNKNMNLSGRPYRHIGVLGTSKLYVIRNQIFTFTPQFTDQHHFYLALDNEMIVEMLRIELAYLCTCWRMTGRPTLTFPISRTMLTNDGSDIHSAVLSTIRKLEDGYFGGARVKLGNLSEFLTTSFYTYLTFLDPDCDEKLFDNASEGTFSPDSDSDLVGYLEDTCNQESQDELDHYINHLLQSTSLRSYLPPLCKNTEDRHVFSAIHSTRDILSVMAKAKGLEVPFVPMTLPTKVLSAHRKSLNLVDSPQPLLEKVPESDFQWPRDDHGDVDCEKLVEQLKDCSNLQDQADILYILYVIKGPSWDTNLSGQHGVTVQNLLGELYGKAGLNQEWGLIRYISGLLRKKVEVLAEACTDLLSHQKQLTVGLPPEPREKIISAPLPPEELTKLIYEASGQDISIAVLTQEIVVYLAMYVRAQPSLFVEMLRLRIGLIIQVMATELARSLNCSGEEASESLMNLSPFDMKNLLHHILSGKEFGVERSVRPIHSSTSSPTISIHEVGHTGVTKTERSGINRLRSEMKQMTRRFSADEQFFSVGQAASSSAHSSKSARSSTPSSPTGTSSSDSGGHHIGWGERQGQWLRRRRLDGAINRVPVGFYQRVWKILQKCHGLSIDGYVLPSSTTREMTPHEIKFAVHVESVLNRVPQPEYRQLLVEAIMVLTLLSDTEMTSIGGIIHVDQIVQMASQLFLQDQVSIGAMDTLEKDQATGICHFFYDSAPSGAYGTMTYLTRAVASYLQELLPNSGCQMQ
# Chain of UniProt Q9HAU0 (Q9HAU0 whole entry, looked up): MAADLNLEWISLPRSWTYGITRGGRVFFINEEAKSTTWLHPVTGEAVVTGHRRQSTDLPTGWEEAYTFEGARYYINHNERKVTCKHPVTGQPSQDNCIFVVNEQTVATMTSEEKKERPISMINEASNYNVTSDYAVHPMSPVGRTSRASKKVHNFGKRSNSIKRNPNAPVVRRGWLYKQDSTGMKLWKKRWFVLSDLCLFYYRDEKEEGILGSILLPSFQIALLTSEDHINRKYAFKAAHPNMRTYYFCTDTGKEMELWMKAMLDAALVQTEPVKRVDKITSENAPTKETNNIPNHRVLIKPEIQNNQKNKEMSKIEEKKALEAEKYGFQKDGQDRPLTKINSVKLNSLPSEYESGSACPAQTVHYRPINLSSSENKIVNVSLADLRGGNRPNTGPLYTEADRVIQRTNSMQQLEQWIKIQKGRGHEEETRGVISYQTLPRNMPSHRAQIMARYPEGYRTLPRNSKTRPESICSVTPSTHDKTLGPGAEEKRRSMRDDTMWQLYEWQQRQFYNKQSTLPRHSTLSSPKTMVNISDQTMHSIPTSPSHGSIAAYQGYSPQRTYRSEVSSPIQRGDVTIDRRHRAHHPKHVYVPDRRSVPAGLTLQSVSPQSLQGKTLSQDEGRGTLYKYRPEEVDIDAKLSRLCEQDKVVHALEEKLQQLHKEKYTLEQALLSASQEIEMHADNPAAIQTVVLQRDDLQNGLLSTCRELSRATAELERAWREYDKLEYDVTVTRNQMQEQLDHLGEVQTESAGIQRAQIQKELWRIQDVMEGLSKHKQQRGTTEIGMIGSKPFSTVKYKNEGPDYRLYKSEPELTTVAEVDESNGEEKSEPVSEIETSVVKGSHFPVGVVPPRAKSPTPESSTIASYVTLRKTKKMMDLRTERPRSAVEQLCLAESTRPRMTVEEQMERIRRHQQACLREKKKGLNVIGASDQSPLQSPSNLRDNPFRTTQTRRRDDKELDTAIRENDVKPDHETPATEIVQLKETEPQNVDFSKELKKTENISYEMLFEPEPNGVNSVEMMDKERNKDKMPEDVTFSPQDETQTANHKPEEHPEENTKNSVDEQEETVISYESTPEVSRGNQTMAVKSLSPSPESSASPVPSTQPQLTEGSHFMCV
Target,log2 fold change (ibrutinib),log2 fold change [1],log2 fold change (ralimetinib),log2 fold change [2],log2 fold change [3],log2 fold change [4],log2 fold change [5],log2 fold change [6],log2 fold change [7],log2 fold change [8]
PLEKHA5 isoform 6 (UniProt Q9HAU0),0.075,0.003,-0.004,-0.001,0.069,-0.013,-0.033,0.028,0.022,-0.036
PDCD4 (UniProt Q53EL6),-0.002,-0.002,0.025,-0.032,0.007,0.025,-0.003,0.032,0.007,0.011
POLA1 (UniProt P09884),0,-0.013,-0.032,0.003,0.001,0.007,-0.001,0.02,0.022,-0.016
PPIE (UniProt Q9UNP9),-0.047,-0.015,-0.041,-0.05,-0.025,-0.043,0.021,0.024,0.034,-0.035
PUM1 isoform 3 (UniProt Q14671),-0.034,0.009,0.003,-0.031,-0.035,0.032,0.044,-0.435 (active),0.049,0.014
PRKAB2 (UniProt O43741),-0.041,-0.018,0.093,-0.129,-0.025,0.086,-0.066,-0.082,0.035,-0.008
PELO (UniProt Q9BRX2),0.034,-0.004,0.04,-0.035,0.005,-0.02,-0.012,-0.005,0.001,0.002
PRKAR2A (UniProt P13861),0.044,-0.064,0.033,-0.032,0.018,0.015,0.005,0,0.011,0.036
PDE2A (UniProt O00408),-0.008,-0.148,-0.202,-0.107,-0.045,-0.018,0.025,-0.038,0.01,-0.11
PHKA2 (UniProt P46019),-0.032,0.095,-0.022,-0.097,-0.016,-0.03,-0.076,0.007,0.013,-0.015
PRKDC (UniProt P78527),0.096,0.318,0.033,0.01,-0.014,-0.021,0.031,-0.057,0.038,-0.01
PTPN1 (UniProt P18031),-0.003,-0.024,0.018,0.024,0.006,-0.005,-0.002,0.006,0.049,0.016
POLR2F (UniProt P61218),0.02,0.051,-0.238,-0.059,-0.11,-0.039,0.096,0.009,-0.157,0.009
PRKCSH isoform 2 (UniProt P14314),-0.125,0.069,0.012,-0.142,-0.004,0.04,-0.017,0.131,0.132,-0.045
PIK3R2 (UniProt O00459),-0.041,0.242,0.11,0.029,-0.028,0.008,0.01,0,0.07,0.019
PRMT8 (UniProt Q9NR22),-0.073,-0.012,0.036,-0.018,0.003,-0.028,0.009,0.032,0.002,0.007
PEF1 (UniProt Q9UBV8),0.009,-0.021,-0.034,-0.036,-0.029,-0.025,-0.004,0.021,0.01,-0.01
PRKD3 (UniProt O94806),-0.112,0.054,-0.164,-0.052,0.03,0.039,–,-0.068,-0.022,-0.077
PTP4A1 (UniProt Q93096),0.011,0.027,0.015,-0.071,-0.031,-0.113,-0.007,-0.012,-0.048,0
PUF60 (UniProt Q9UHX1),0.011,-0.004,-0.034,0.013,0.018,-0.02,0.009,-0.003,-0.001,0.004
PUF60 isoform 2 (UniProt Q9UHX1),0.153,-0.049,0.045,0.004,-0.174,-0.021,–,0.032,-0.036,0.013
PLK1 (UniProt P53350),-0.004,0.069,0.009,0.015,0.068,0.022,-0.019,0.032,0.036,-0.014
PPP1R11 (UniProt O60927),-0.037,0.058,0.062,-0.021,-0.024,0.1,0.052,0.059,-0.037,-0.01
PKN1 isoform 2 (UniProt Q16512),0.011,-0.107,-0.001,0.008,0.006,0.091,0.021,0.048,0.035,0.05
PDXK (UniProt O00764),0.007,0.014,0.01,-0.006,-0.009,0.017,-0.058,0.016,-0.029,-0.001
PRKACB isoform 2 (UniProt P22694),-0.006,0.693 (active),0.033,-0.03,-0.013,0.025,-0.014,-0.037,0.014,-0.024
PPP2R5C isoform 5 (UniProt Q13362),-0.002,0.012,-0.021,-0.036,-0.037,-0.038,0.02,0.002,0.014,0.037
PCBD2 (UniProt Q9H0N5),0.035,0.02,0.051,-0.08,0.033,0.025,0.022,0.027,-0.007,-0.03
PSTPIP2 (UniProt Q9H939),-0.019,-0.037,-0.024,0.012,0.001,-0.049,-0.037,0.022,-0.001,-0.034
